Compound activity deposited in PubChem by Johns Hopkins Ion Channel Center.
Sampled rows, rich in hits. Any-hit rate of the full collection: about 1.6%.
KCNQ2 inh = blocks the rat KCNQ2 potassium channel; CHO-K1 KCNQ2, FluxOR thallium flux, 20 min; hits give low values; B-score at 10 µM; 1.1% of 310,000 active; AID 2156; O88943;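 active = fluorescence ratio B-score at most minus 3 library SDs, with starting brightness B-score within 2 library SDs, cut at about -5.5 in these data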
KCNQ2 pot = potentiators of rat KCNQ2 potassium channel; B-score at 10 µM; AID 2239; CHO-K1 KCNQ2, FluxOR thallium flux fluorescence; hits give high values; 0.54% of 310,000 active;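 active = fluorescence ratio B-score at least 3 SD of library B-scores, with initial fluorescence B-score within 3 of them, cut at about 5.3 in these data; same plate scores as AID 2156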;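 also: B-score of peak minus minimum over baseline fluorescence ratio after K+ and Tl+ stimulus; positive B-score means potentiation of KCNQ2 with more thallium influx and brighter signal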
Kir21 conf inh = confirmation of mouse Kir2.1 potassium channel inhibitors | shares compounds with KCNQ2 pot | Kir2.1-expressing cells, FluxOR thallium flux fluorescence; hits give low values | Tl flux remaining, % of negative control (hits give low values), % at 10 µM | 41% of 2,300 active | AID 2032;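 active = Primary-screen hit whose thallium flux fell at least 3 control SD below untreated wells in both duplicates, with normal baseline fluorescence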;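 also: 0% = blank wells without stimulus and 100% = stimulated no-compound controls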
HEK293 Tl flux = parental HEK293 activity in Kir2.1 inhibitor counter-screen; FluxOR signal as % of negative control (100 = no effect), % at 10 µM; 19% of 2,300 active; parental HEK293 cells, FluxOR thallium flux fluorescence; 0% = unstimulated blank wells; AID 2105; shares compounds with KCNQ2 pot;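 active = dye signal at least 3 control SD above or below untreated wells in both duplicates, raw fluorescence within 3, either direction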;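 also: percent is based on the flux ratio of peak minus minimum fluorescence over baseline F0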
CHO-K1 ctr = parental CHO-K1 activity in KCNQ2 potentiator counter-screen. parental CHO-K1 cells, FluxOR thallium flux fluorescence; zero = vehicle mean+3SD, 100% = vehicle-minus-blank window. 43% of 1,200 active. activity increase over 3SD of controls, % at 10 µM. shares compounds with KCNQ2 pot;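 active = signal rise of at least 3 SD above the untreated control mean, in both duplicate wells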;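 also: counter screen of KCNQ2 potentiator hits so any rise reflects channel-independent effects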
KCNQ1 sel pot = human KCNQ1 counter-target activity of KCNQ2 potentiators. shares compounds with KCNQ2 pot. CHO KCNQ1 stable, FluxOR thallium flux fluorescence; beyond 3SD, as % of vehicle-control signal. activation over 3SD threshold, % at 10 µM. 28% of 1,200 active. AID 2283;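 active = fluorescence ratio rise of at least 3 SD of vehicle wells above their mean, in both replicate wells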;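 also: 0% = vehicle mean plus 3 SD and 100% = vehicle minus unstimulated blank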
KCNQ2 pot conf = rat KCNQ2 channel potentiator confirmation. 68% of 1,200 active. potentiation, less the hit threshold, % at 10 µM. AID 2287. CHO-KCNQ2 cells, FluxOR thallium flux fluorescence. shares compounds with KCNQ2 pot;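 active = fluorescence ratio rising 3 SD or more over the vehicle control mean in both replicates, plus primary screen hit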;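 also: peak minus minimum thallium fluorescence divided by baseline after K/Tl stimulus; 0% = vehicle mean plus 3 SD and 100% = vehicle minus unstimulated blank difference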
Kir21 spec = selectivity of KCNQ2 potentiators: effect on mouse Kir2.1; shares compounds with KCNQ2 pot; HEK293 Kir2.1, FluxOR thallium flux fluorescence; activity over 3SD threshold, % at 10 µM; 2% of 1,200 active;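 active = fluorescence ratio rise of at least 3 SD above the vehicle-control mean, seen in both replicates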;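 also: 0% = vehicle mean plus 3 SD and 100% = vehicle minus no-stimulus blank window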
KCNQ2 W236L pot = rat KCNQ2 W236L mutant potentiation by KCNQ2 potentiators; 10% of 940 active; current increase over 3SD of negative controls (%), hits give high values, % at 25 µM; shares compounds with KCNQ2 pot; CHO KCNQ2-W236L, automated patch clamp current;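 active = current increase at least 3 SD of the untreated controls above them in both duplicate recordings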
Target sequence (O88943 whole entry W236L, looked up): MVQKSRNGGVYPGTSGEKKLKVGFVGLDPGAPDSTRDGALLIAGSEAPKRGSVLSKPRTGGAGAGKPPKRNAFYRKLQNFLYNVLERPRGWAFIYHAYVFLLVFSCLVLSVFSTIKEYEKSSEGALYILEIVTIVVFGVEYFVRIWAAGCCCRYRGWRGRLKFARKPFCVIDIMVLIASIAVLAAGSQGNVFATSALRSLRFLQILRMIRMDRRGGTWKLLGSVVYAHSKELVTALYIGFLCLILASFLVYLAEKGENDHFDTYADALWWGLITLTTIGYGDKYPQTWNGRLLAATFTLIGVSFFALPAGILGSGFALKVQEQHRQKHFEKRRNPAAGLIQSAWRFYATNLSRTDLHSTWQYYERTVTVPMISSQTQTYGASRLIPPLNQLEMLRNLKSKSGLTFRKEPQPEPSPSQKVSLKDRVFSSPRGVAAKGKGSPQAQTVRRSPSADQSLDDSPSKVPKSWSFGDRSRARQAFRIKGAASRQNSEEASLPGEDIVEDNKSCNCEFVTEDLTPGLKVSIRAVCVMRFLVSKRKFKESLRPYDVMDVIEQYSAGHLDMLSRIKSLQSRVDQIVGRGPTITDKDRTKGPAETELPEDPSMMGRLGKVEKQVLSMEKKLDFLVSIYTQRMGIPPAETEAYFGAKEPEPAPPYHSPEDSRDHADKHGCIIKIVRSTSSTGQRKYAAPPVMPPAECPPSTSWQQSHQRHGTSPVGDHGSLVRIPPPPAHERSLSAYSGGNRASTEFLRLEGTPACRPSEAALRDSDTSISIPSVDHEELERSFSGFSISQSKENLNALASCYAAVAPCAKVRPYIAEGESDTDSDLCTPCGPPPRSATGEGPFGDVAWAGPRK
An asterisk follows results filed as active; i = inactive; . = not tested or not shown.

SMILES | KCNQ2 inh | KCNQ2 pot | Kir21 conf inh | HEK293 Tl flux | others
COc1ccc(C(=O)NC(NC(=O)c2ccc(OC)c(OC)c2)c2ccccc2F)cc1OC | i | 1.4 | . | .
O=C(NC(=S)Nc1ccccc1)c1ccc(Br)o1 | i | 8.2* | i | 162%* | CHO-K1 ctr=130*;KCNQ1 sel pot=-19;KCNQ2 pot conf=35*;Kir21 spec=-24;KCNQ2 W236L pot=i
COCCn1c(=S)[nH]c2cc(C(=O)N(CCO)Cc3ccccc3)ccc2c1=O | i | 0.75 | . | .
Cc1c(Cl)cccc1Nc1ccccc1C(=O)O | i | . | . | .
N#CCCN/N=C(\Cc1nc2ccccc2[nH]1)c1ccccc1 | i | . | . | .
CC1CCc2c(sc(NS(=O)(=O)c3ccccc3)c2C(=O)OC(C)C)C1 (centres undefined) | i | 4.1 | i | i
CSc1ccccc1NC(=O)C1=CC(c2ccc(C)cc2)=NS(=O)(=O)N1C | i | 0.6 | . | .
Cc1ccc(S(=O)(=O)NCc2ccc(C(=O)NCCCN3CCC(Cc4ccccc4)CC3)cc2)cc1 | i | . | . | .
COC(=O)CN(c1ccc(F)cc1)S(=O)(=O)c1ccccc1 | i | 0.81 | . | .
O=C(Nc1cccnc1)c1ccc(Cl)c(Cl)c1 | i | 8.1* | i | i | CHO-K1 ctr=18*;KCNQ1 sel pot=-6;KCNQ2 pot conf=21*;Kir21 spec=-32;KCNQ2 W236L pot=11%*
COc1ccc(C(=O)CSc2nc(C(C)(C)C)nc3ccccc23)cc1 | i | 13* | . | . | CHO-K1 ctr=-7;KCNQ1 sel pot=60*;KCNQ2 pot conf=20*;Kir21 spec=-51;KCNQ2 W236L pot=i
CCc1ccc(CN(C)C(=O)c2cc(=O)c3ccccc3o2)cc1 | i | . | . | .
O=C(NC(=S)N(CCCCO)C1CCCCC1)c1sc2ccccc2c1Cl | i | 17* | i | i | CHO-K1 ctr=30*;KCNQ1 sel pot=28*;KCNQ2 pot conf=56*;Kir21 spec=-8;KCNQ2 W236L pot=i
O=C(COC(=O)CC1Sc2ccccc2NC1=O)NCc1ccccc1 (centres undefined) | i | 1.7 | . | .
COc1ccc(CCN(C)C(=O)c2ccc(COc3ccccc3)o2)cc1OC | i | . | 56%* | i
c1ccc(N(c2ccccc2)c2nc(N3CCCC3)nc(-n3ccnc3)n2)cc1 | i | . | . | .
O=C(N/N=C/c1coc2ccccc2c1=O)c1cn(-c2ccccc2)nc1-c1ccc(F)cc1 | i | . | . | .
COc1ccc(CCNC(=O)Cc2ccsc2)cc1 | i | 0.45 | . | .
O=C(O)c1ccc(N=Nc2c(O)[nH]c3ccc(Br)cc23)cc1 | i | 2.3 | . | .
CCC(=O)N(CCC(c1ccccc1)c1ccco1)Cc1cccs1 (centres undefined) | -14* | -14 | 62%* | i
Nc1c(Cl)cc(-c2csc(N3CCCC3c3nc4cc(Cl)c(N5CCCCC5)cc4n3CCCO)n2)cc1Cl (centres undefined) | i | 20* | i | i | CHO-K1 ctr=-13;KCNQ1 sel pot=-50;KCNQ2 pot conf=38*;Kir21 spec=-23;KCNQ2 W236L pot=i
CN1CCc2c(sc(NC(=O)C3CCCCC3)c2C(N)=O)C1 | i | . | . | .
C/C(=N\Nc1nncc2ccccc12)c1ccc(C(C)(C)C)cc1 | i | 5.9* | i | i | CHO-K1 ctr=65*;KCNQ1 sel pot=-21;KCNQ2 pot conf=-33;Kir21 spec=-40
COc1ccc(/C=N/NC(=O)COc2ccccc2-c2ccccc2)cc1 | i | . | . | .
c1ccc(Nc2nc(NCC3CCCO3)c3ccccc3n2)cc1 (centres undefined) | i | . | . | .
SMILES | KCNQ2 inh | KCNQ2 pot | Kir21 conf inh | HEK293 Tl flux | others
CC(NC(=O)C1CCCN1S(=O)(=O)c1cccc2nsnc12)c1ccccc1 (centres undefined) | i | . | . | .
CCC(C(=O)OCC(=O)NC1CCS(=O)(=O)C1)c1ccccc1 (centres undefined) | i | 0.59 | . | .
O=C(NNC(=O)c1cc(-c2ccncc2)nc2ccccc12)Nc1ccc(F)cc1 | i | 1.8 | . | .
COc1ccc(NC(=O)c2cn(-c3ccccc3)nc2-c2ccncc2)cc1 | i | . | . | .
CCn1c(SCC(=O)c2ccc(Cl)cc2)nnc1-c1cccs1 | i | 0.11 | . | .
Cc1ccc(S(=O)(=O)N2CCCCC2)cc1NC(=O)COC(=O)Cc1cccc(C(F)(F)F)c1 | i | 1.6 | . | .
Cc1onc(C(=O)NN)c1C(=O)Nc1ncc(C(F)(F)F)cc1Cl | i | 0.38 | . | .
Cc1ccc(C(=O)N/C(=C/c2ccc(Cl)cc2)C(=O)N2CCOCC2)cc1 | i | . | . | .
S=C(NCCc1ccccc1)Nc1nccs1 | i | . | . | .
O=C(Nc1nnc(-c2ccc3c(c2)CCCC3)o1)c1ccccc1 | i | 7.1* | i | 289%* | CHO-K1 ctr=-10;KCNQ1 sel pot=-14;KCNQ2 pot conf=8.6*;Kir21 spec=-26;KCNQ2 W236L pot=i
CCC/C(O)=C1\C(=O)CC(C)(C)CC1=Nc1ccccc1O | i | . | . | .
O=C(O)c1cc(-c2ccc(Br)s2)nc2ccccc12 | i | . | . | .
COC(=O)c1ccc(NC(=S)NC2CCCCC2)cc1 | i | . | . | .
O=C(CC(c1ccccc1)c1ccccc1)Nc1ccc(C(=O)O)cc1 | i | 0.36 | . | .
CCN(CC)c1ccc(/C=N/NC(=O)CNC(=O)C2COc3ccccc3O2)c(O)c1 (centres undefined) | i | 0.14 | . | .
CCCCCNC(=O)CCc1ccccc1 | i | 0.05 | . | .
O=C(c1ccccc1)C(O)C(c1ccccc1)N1CCOCC1 (centres undefined) | i | . | . | .
O=C(Nc1ccc2c(c1)COC2=O)c1ccc(Cl)c(Cl)c1 | i | 0.71 | . | .
CSc1nnc(NC(=O)c2nc(S(=O)(=O)Cc3ccccc3)ncc2Cl)s1 | i | 14* | i | i | CHO-K1 ctr=23*;KCNQ1 sel pot=18*;KCNQ2 pot conf=83*;Kir21 spec=-48;KCNQ2 W236L pot=32%*
O=C(Nc1ncccn1)c1cc([N+](=O)[O-])cc([N+](=O)[O-])c1 | i | 0.84 | . | .
O=C(CSc1ccc(F)cc1)Nc1ccccc1N1CCOCC1 | i | . | 38%* | i
COc1ccc(NC(=S)NC(=O)c2ccc(Br)o2)cc1 | i | 8.5* | i | 200%* | CHO-K1 ctr=-6;KCNQ1 sel pot=-4;KCNQ2 pot conf=39*;Kir21 spec=-23;KCNQ2 W236L pot=i
CC(=O)c1ccc(-n2c(C)ccc2-c2ccccc2)cc1 | i | . | . | .
O=C1C[C@@H](c2ccccc2)Oc2cc(O)cc(O)c21 | i | 0.64 | . | .
NS(=O)(=O)c1ccc(NCc2ccccc2OCc2ccccc2F)cc1 | i | 3.4 | . | .
COc1cc(C(C2=C(O)CC(C)(C)CC2=O)C2C(=O)CC(C)(C)CC2=O)cc(OC)c1OC (centres undefined) | i | . | . | .
Fc1ccc(Nc2nnc(C(F)(F)F)s2)cc1Cl | i | 7.2* | i | i | CHO-K1 ctr=-4;KCNQ1 sel pot=76*;KCNQ2 pot conf=16*;Kir21 spec=-30;KCNQ2 W236L pot=i
